“And” between values parts separate entries of the source, which are not always exact repeats. Equal values may be shown once.
Tests used:
Format in all cases: functional
[1] = target: Solute carrier family 2, facilitated glucose transporter member 1 (Homo sapiens) (UniProt P11166); assay: ST_JUDE_LEISH: Cytotoxicity at 2uM final concentration against transgenic Leishmania Mexicana promastigotes LmGLUT1 that are glucose transport deficient and complemented with the human glucose transporter GLUT1. Activity is measured by DNA content using SYBR green in vitro
[2] = target: Hexose transporter 1 (Plasmodium falciparum) (UniProt O97467); assay: ST_JUDE_LEISH: Cytotoxicity at 2uM final concentration against transgenic Leishmania Mexicana promastigotes LmPfHT that are glucose transport deficient and complemented with the Plasmodium falciparum hexose transporter. Activity is measured by DNA content using SYBR green in vitro
[3] = target: Glucose transporter (Leishmania mexicana) (UniProt O61059); assay: ST_JUDE_LEISH: Cytotoxicity at 2uM final concentration against transgenic Leishmania Mexicana promastigotes LmGT2 that are glucose transport deficient and complemented with the L. Mexicana glucose transporter 2. Activity is measured by DNA content using SYBR green in vitro

Sequence of Solute carrier family 2, facilitated glucose transporter member 1 (Homo sapiens) (P11166 whole entry): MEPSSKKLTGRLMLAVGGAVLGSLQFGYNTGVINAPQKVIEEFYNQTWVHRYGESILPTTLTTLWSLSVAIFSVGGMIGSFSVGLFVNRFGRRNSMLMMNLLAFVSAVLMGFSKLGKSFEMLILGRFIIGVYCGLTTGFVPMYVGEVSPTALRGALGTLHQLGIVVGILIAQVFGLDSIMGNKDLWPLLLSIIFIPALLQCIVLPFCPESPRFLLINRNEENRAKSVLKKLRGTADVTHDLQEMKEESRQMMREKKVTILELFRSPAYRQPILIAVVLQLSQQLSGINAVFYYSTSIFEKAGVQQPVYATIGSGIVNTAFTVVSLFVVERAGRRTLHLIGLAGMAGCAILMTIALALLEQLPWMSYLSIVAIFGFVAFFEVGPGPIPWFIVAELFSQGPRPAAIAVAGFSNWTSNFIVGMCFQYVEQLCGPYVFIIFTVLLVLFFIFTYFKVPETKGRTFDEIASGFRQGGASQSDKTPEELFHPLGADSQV

SMILES | inhibition [1] | inhibition [2] | inhibition [3]
COc1ccc(CNc2cc(C)nc3sc4c(c23)CCC2(C4)OCCO2)cc1 | 1.79% | 1.85% | 0.47%
N#Cc1ccc(-c2ccc(OCC(O)CN3CCCN(C(=O)C(c4ccc5c(c4)OCO5)N4CCN(C/C=C/c5ccccc5)CC4)CC3)cc2)cc1 (stereo unspecified) | 4.32% | 2.9% | 2.95%
N#Cc1ccc2c(c1)CCN(CCC1CCC(NC(=O)/C=C/c3ccc(Cl)c(Cl)c3)CC1)CC2 (stereo unspecified) | 9.87% | 13.1% | 6.83%
NCCNc1ccc([N+](=O)[O-])cc1C(=O)Nc1cccc(C(F)(F)F)c1 | 3.02% | 3.19% | 3.98%
Cn1c(N)c(N=O)c(=O)[nH]c1=O | 1.53% | 0.51% | 1.58%
Nc1nc(N)c2c(ccc3c2ccn3CC2CC2)n1 | 2.11% | 6.17% | 0.91%
O=C(NCCN1CCCC1)c1ccc(-c2ccc(-c3nc4ccccc4[nH]3)s2)cc1 | 0.96% | -1.55% | 0.42%
Oc1ccc2c(c1CNC1CCCCC1)CCCC2 | 5.27% | 3.89% | 4.96%
Cc1cc(C(=O)Nc2ccc3c(c2)CCN3C2CCN(Cc3csc4ccccc34)C2)no1 (stereo unspecified) | 0.87% | -2.02% | 1.87%
N#Cc1cccc(NC(=O)Nc2cccc(-c3cccc(-c4nc5cc(C(F)(F)F)ccc5[nH]4)c3)c2)c1 | 2.08% | 1.85% | 3.18%
CCC[C@@H]([C@@H](CC(C)C)C(=O)N[C@@H](CCCCNC(=O)c1ccccn1)C(=O)Nc1nccs1)N(O)C=O | 4.93% | 6.98% | 1.73%
CC(C)C[C@H](NC(=O)c1cc2ccccc2s1)C(=O)N[C@H]1CCN(Cc2ccc(I)c(OC3CCN(C)C3)c2)C1 (stereo partly specified) | -1.02% | 1.35% | -2.35%
COc1ccccc1OCCN(CC(O)COc1cccc2[nH]c3ccccc3c12)CC(O)COc1cccc2[nH]c3ccccc3c12 (stereo unspecified) | 3.01% | 2.43% | 2.35%
CCc1cn(C)c2c(N3CCCC3=O)cc(C(=O)N[C@@H](Cc3ccccc3)[C@H](O)CNC(C)(C)CCCC(C)C)cc12 | 3.03% | 4.09% | 3.95%
Clc1ccc(-c2cc3c(NCc4ccncc4)nccc3s2)cc1 | 6.24% | 4.38% | 2.2%
O=C(N[C@@H](CC1CCCCC1)C(=O)NC1CCCc2ccccc21)c1ccc(O)c(-c2ccc(Cl)c(Cl)c2)c1 (stereo partly specified) | 1.23% | 0.75% | 0.12%
CCNc1cc(C)nc(Nc2ccc(NC(=O)c3ccccc3Cl)cc2)n1 | 6.51% | 8.33% | 5.34%
NS(=O)(=O)c1cccc(-c2ccc3ncc(N4CCOCC4)nc3c2)c1 | 1.24% | 2.84% | -0.09%
CC(C)(C)c1ccc(CNCC(C)(C)c2nc(-c3ccnc(N)n3)c(-c3ccc(Cl)c(O)c3)[nH]2)cc1 | 5.04% | 6.23% | 4.54%
CC1(C)[C@H]2CC[C@@H](CNc3nc(NCCc4c[nH]cn4)nc(Nc4ccc5c(c4)OCO5)n3)[C@@H]1C2 | 2.49% | 0.99% | 0.68%
O=C(Nc1nc(-c2ccccn2)cc2ccccc12)c1cccc(Cl)c1 | 10.1% | 9.58% | 8.17%

SMILES | inhibition [1] | inhibition [2] | inhibition [3]
COc1ccc(NC(=O)c2c(NC(=O)c3cccs3)sc3c2CCCC3)cc1 | 0.31% | 2.45% | 5.21%
CCCCCN1CCC(NS(=O)(=O)c2cccc(C(=O)Nc3cccc(C(F)(F)F)c3)c2)C1 (stereo unspecified) | 1.68% | 1.1% | 4.07%
O=C1NC(C(=O)Nc2ccccc2)C(c2ccccc2)S1 (stereo unspecified) | -0.88% | -1.96% | -0.52%
CCS(=O)(=O)N1CCN(c2nc(-c3ccccc3)nc(COC)c2Cc2ccccc2F)CC1 | 3.58% | 2.32% | 4.99%
N#Cc1cc(C(=O)c2cc(Br)ccc2O)cn(C2CCCCC2)c1=O | 0.39% | 1.1% | 3.8%
COc1cc(Nc2ncc3c(C)nc(-c4cc5ccccc5[nH]4)n3n2)cc(OC)c1OC | 4.94% | 5.87% | 2.06%
O=c1cc(NCCCNCc2[nH]c3cc(Cl)cc(Cl)c3c2Cn2cccn2)[nH]c2ccccc12 | 0.47% | -1.31% | 1.93%
CC(C)NCc1cccc(-c2cccc(-c3nc4cc(F)ccc4[nH]3)c2)c1 | 14.2% | 11.4% | 11.6%
COc1ccc2nccc([C@@H](O)CN3CCC(NCc4nc5c(cc4F)SCC(=O)N5)C(F)C3)c2c1 (stereo partly specified) | 5.83% | 3.21% | 4.51%
Cc1cc(N[C@@H](CC(C)C)C(=O)NCc2cccs2)nc(NCCc2ccc(F)cc2)n1 | 0.98% | -0.43% | 0.13%
N=c1n(Cc2ccccc2)c2ccccc2n1CC(O)c1ccc(Cl)c(Cl)c1 (stereo unspecified) | -0.72% | 1.71% | 1.3%
COc1ccc(C(=O)Nc2ccc3nc(N4CCCCC4)cc(C)c3c2)cc1[N+](=O)[O-] | 2.05% | 3.3% | 2%
O=C(CCc1c[nH]cn1)Nc1cccc(-c2ccc(-c3nc4cc(F)ccc4[nH]3)cc2)c1 | 16.3% | 13.1% | 16.6%
CCNc1cc(C(=O)N[C@@H](Cc2cccc(F)c2)[C@H](O)CNC(C)CCCC(C)C)cc(N2CCCCS2(=O)=O)c1 (stereo partly specified) | 1.15% | 2.92% | 1.42%
CC(C)C[C@@H](C(=O)N[C@@H](CCCCNC(=O)OCc1ccccc1)C(=O)Nc1nccs1)[C@H](C)N(O)C=O | 3.19% | 3.38% | 0.49%
COc1ccc(-c2nc(NC(=O)Cc3coc4cc(OC)ccc34)sc2C)cc1 | -1.68% | 0.45% | -0.72%
Cc1cc(N/N=C/c2ccc([N+](=O)[O-])cc2)c2ccc(F)cc2n1 | 2.33% | 3.03% | -1.86%
O=C(/C=C/c1ccc(Cl)c(Cl)c1)NCCCCCN1CCC(c2c[nH]c3ccccc23)C(O)C1 (stereo unspecified) | 0.14% and 4.45% | 0.8% and 4.3% | 2.14% and 3.3%
Cc1nn(-c2ccc(Cl)cc2)c2[nH]c(CN3CCN(c4cccc(Cl)c4)CC3)cc(=O)c12 | 20.2% | 21% | 17%
CN(C(=O)/C=C/c1cc(C(F)(F)F)ccc1F)C1CCN(CCCCCNC(=O)/C=C/c2ccc(Cl)c(Cl)c2)C1 (stereo unspecified) | 0.02% | 1.48% | 1.37%
CCn1c(C2CCN(CCC3CCN(C(=O)/C=C/c4ccc(Cl)c(Cl)c4)CC3)CC2)nc2ccccc21 | 3.31% | 1.31% | 0.66%

SMILES | inhibition [1] | inhibition [2] | inhibition [3]
COc1ccc(Cn2c(Nc3cccc(C(F)(F)F)c3)nc3cc(C(=O)NCCCN(C)C)ccc32)cc1Cl | 0.66% | 0.55% | -1.19%
CN1CCCc2ccc(NC(=O)c3ccc(-c4cc(C(F)(F)F)nn4C)s3)cc2C1 | 2.28% | 1.85% | -2.38%
CN(C)Cc1ccc(O)c(-c2ccc(C(C)(C)C)cc2)n1 | -0.79% | 0.1% | 2.74%
COc1cc2nc(NCCCN3CCCCC3)nc(NCc3ccccc3)c2cc1OC | 2.96% | 4.73% | -0.35%
CS(=O)(=O)CCNCc1cccc(-c2cc3c(Nc4ccc5c(cnn5Cc5ccccc5)c4)ncnc3s2)c1 | 2.62% | -0.73% | 0.63%
Cc1ccc(NC(=O)Nc2ccc(Cl)c(C(F)(F)F)c2)cc1-c1ccc(C(=O)NCCN2CCOCC2)cc1 | 8.1% | 5.32% | 5.24%
Cc1cccn2c(=O)c3cc(C(=O)NCCN4CCOCC4)c(=N)n(CCc4ccccc4)c3nc12 | -0.34% | 2.09% | 0.41%
Cc1ccc2[nH]c(C)c(Br)c(=O)c2c1 | -1% | -2.07% | -3.38%
CN1CCN(c2ccc(-c3cccc(NC(=O)c4cccc(Cl)c4)c3)nn2)CC1 | 2.62% | 1.54% | 3.23%
COc1ccccc1NC(=O)Nc1cccc(-c2ccc(-c3nc4cccc(C)c4[nH]3)s2)c1 | 3.95% | 6.34% | 3.94%
CNCCNCc1ccc(-c2cccc(-c3nc4cc(C(F)(F)F)ccc4[nH]3)c2)cc1 | 3.52% | 0.66% | 1.45%
N#Cc1ccc(-c2nc3c(N4CCCC4)cccc3n2CCNCc2ccccc2)cc1 | 12.3% | 11% | 11.8%
COc1ccc(CCNC(=O)c2ccc(-n3cc(NC(=O)c4cccnc4)cn3)cc2)cc1OC | 3.78% | 3.85% | 3.79%
CCOc1cc(Cl)c(C(C)NC(=O)c2cccc(OC)c2)cc1OCC (stereo unspecified) | 7.84% | 7.46% | 4.84%
CC1(C)N=C(N)N=C(N)N1OCc1cccc(C#N)c1 | 2.81% | 0.82% | 1.5%
O=[N+]([O-])c1ccc2c(-c3ccccc3)c(-c3ccccc3)n(O)c2c1 | 2.37% | 3.54% | 0.3%
N=C1N=C(N)NC2(CCCCC2)N1OCCCOc1cccc2ccccc12 | 54.1% | 60% | 37.9%
COc1cc(NC(=O)c2cc([N+](=O)[O-])ccc2NC(=O)CNC2CCCC(C)C2C)cc(OC)c1 (stereo unspecified) | 12% | 4.27% | 3.41%
Cc1cc(-c2cccc(CNC3CCN(C)CC3)c2)ccc1S(=O)(=O)NCCN1CCCC1 | 0.26% | 0.15% | 0.59%
O=C(/C=C/c1ccc(Cl)c(Cl)c1)NCCCCCN1CC[C@H](NC(=O)c2sc3ccccc3c2Cl)C1 | 5.64% | 3.45% | -1.69%
